From PubChem BioAssay AID435009 (The Scripps Research Institute Molecular Screening Center, 2010)
Values without a mark were called inactive. The source made the active and inactive calls. How the calls were made is not given here.

Experiment: XO enzyme superoxide output inhibition – biochemical, IC50, set 2, NOX1 inhibitor project, late-stage follow-up (AID 435009)
Conditions: Xanthine oxidase enzyme assay, ROS/superoxide detection

Row | SMILES | IC50
1 | CSc1ccc(NC(=O)Nc2ccc(N(C)C)cc2)cc1 | 1.2 µM (active)
2 | Oc1c(Br)cc(/C=N/Nc2c(Cl)cncc2Cl)cc1Br | > 5 µM
3 | COc1cc(-c2nc(-c3ccccc3)c(-c3ccccc3)[nH]2)ccc1O | 0.01 µM (active)
4 | Cc1cc(Cl)ccc1NC(=S)NNC(=S)Nc1ccc(F)cc1 | 3.3 µM (active)
5 | CN(C)c1ccc(/C=N/Nc2c(Cl)cncc2Cl)cc1 | > 5 µM
6 | FC(F)(F)c1ccc2c(c1)Nc1ccccc1S2 | 5 µM (active)
7 | CN(C)c1ccc(NC(=O)Nc2ccc(OCc3ccccc3)cc2)cc1 | 1.3 µM (active)
8 | Fc1ccc(NC(=S)NNC(=S)Nc2ccccc2)cc1 | 0.5 µM (active)
9 | COc1cc(-c2nc(-c3ccccc3)c(-c3ccccc3)[nH]2)cc(OC)c1O | 0.9 µM (active)
